Results filed as inconclusive are left out. A call without a number means that no potency is given here. The source made the active and inactive calls. Calls come from the whole dose curve; as a rule, active = well fitted cell-killing curve with a large enough effect; inconclusive = small, poorly fitted or top-dose-only effect; inactive = flat fitted curve, though single readings scatter.
Assay: qHTS of pediatric cancer cell lines to identify multiple opportunities for drug repurposing: Primary screen for BT-12 cells (AID 1347101); note: nearly all actives have a fitted effect of over 25% in size
Details: BT-12 viability, CellTiter-Glo luminescence, 48 h; series mostly up to 57.3 µM
Text: Drug repurposing or repositioning has been offered as a strategy for drug development in oncology programs. This approach has special potential for childhood cancers and other rare or orphan diseases, where the expected return on new drug development has been a disincentive to pharmaceuticals.
In this project we exploit the poly-pharmacology of drugs to discover new indications via phenotypic screening of a panel of 19 well-characterized cell lines derived from solid tumors seen in children and adolescents. The goal is to identify approved drugs with previously unrecognized anticancer properties that has the potential to reveal new mechanisms and biological processes involved in carcinogenesis or drug resistance. We employed a titration-based paradigm (quantitative high-throughput screening or qHTS), where all compounds were tested at multiple concentrations for their effect on cell viability. Concentration-response curves (CRCs) were derived directly from the primary screen, and both potency and efficacy values were used to identify compounds with robust bioactivity profiles. We screened the NIH Chemical Genomics Center (NCGC) Pharmaceutical Collection (NPC) and Mechanism Interrogation Plate (MIPE) small molecule collections of approved and investigational compounds against these cell lines; and measured metabolically active cells after 48 hours of compound treatment as a proxy for cell viability.
Assay Submitter: Nathalia J. Martinez, National Center for Advancing Translational Sciences, National Institutes of Health, Rockville, MD, USA; email: natalia.martinez@nih.gov
[1] Shen, M et al. Quantitative high-throughput phenotypic screening of pediatric cancer cell lines identifies multiple opportunities for drug repurposing. Oncotarget 2017 Dec 19;9(4):4758-4772. PMID 29435139.
The cells were obtained from University of North Carolina (UNC), Pediatric Preclinical Testing Program (PPT), and Coriell Institute (CI).
qHTS cell viability assay:
Cells were assayed in growth media at a density of 500-1,000 cells/well. Five microliters of cells were dispensed into 1,536-well, white, solid-bottom, TC-treated plates (Greiner Bio One) using a multidrop dispenser and incubated at 37 degrees C, 5% CO2, under a humidified atmosphere for 5 hours. Twenty-three nanoliters of compounds and controls (neutral control DMSO or positive control bortezomib at final concentration of 2.3 µM) were subsequently transferred by Kalypsys pintool. For primary screens, the MIPE collection was tested at 11-point dilutions (final concentrations range from 0.78 nM to 46 µM) and the NPC collection at 8-point dilutions (final concentrations range from 0.59 nM to 46 µM). Compounds tested in follow-up screens were assayed at 11-point dilutions. Cells were incubated for 48 hours, followed by addition of 3 µL of CellTiter-Glo (Promega). After a 15 min incubation at room temperature, samples were analyzed for luminescence intensity using a ViewLux High-throughput CCD imager equipped with clear filters.
Potency is the fitted concentration of half-maximal effect.

Row | Structure (SMILES) | Potency
1 | O=C(c1ccccc1)c1ccccc1 | inactive
2 | CC(C)(C)C(=O)OCOC(=O)C1N2C(=O)CC2S(=O)(=O)C1(C)C (stereo not given) | inactive
3 | CC(=O)Nc1c(I)c(NC(C)=O)c(I)c(C(=O)O)c1I | inactive
4 | C[C@H](CN1CCCC1)C(=O)c1ccc(C(F)(F)F)cc1 | inactive
5 | O=C(CS(=O)Cc1ccco1)NC/C=C\COc1cc(CN2CCCCC2)ccn1 (stereo not given) | inactive
6 | O=C1CC(c2ccc(Cl)cc2)CC(=O)N1 | inactive
7 | CCCC(=O)c1cc(O)c(O)cc1O | inactive
8 | O=C(c1ccco1)N1CCNCC1 | inactive
9 | c1ccc(C(O[C@H]2CCCN(CCc3ccc4c(c3)OCO4)C2)c2ccccc2)cc1 | inactive
10 | CN1Cc2cc(C(=O)N3CCC(C4CCNCC4)CC3)ccc2N[C@@H](CC(=O)O)C1=O | inactive
11 | Nc1c(I)cc(I)c(C(=O)N(CCC(=O)O)c2ccccc2)c1I | inactive
12 | CCC[C@H](N[C@@H](C)C(=O)N1[C@H](C(=O)O)C[C@@H]2CCCC[C@@H]21)C(=O)OCC | inactive
13 | NC(=O)COCCN1CCN(C(c2ccccc2)c2ccc(Cl)cc2)CC1 (stereo not given) | inactive
14 | CCOC(=O)[C@H](CCc1ccccc1)N[C@@H](C)C(=O)N(CC(=O)O)C1Cc2ccccc2C1 | inactive
15 | CCn1ccc(NS(=O)(=O)c2ccc(N)cc2)nc1=O | inactive
16 | CC(C)(Oc1ccc(Cl)cc1)C(=O)OCCCOC(=O)C(C)(C)Oc1ccc(Cl)cc1 | inactive
17 | O=C1Cc2cc(Cl)ccc2N1 | inactive
18 | CCOC(=O)NNc1ccc(N(CC)CC(C)O)nn1 (stereo not given) | inactive
19 | CC(C)(C)c1ccc(C(=O)CCCCl)cc1 | inactive
20 | Nc1ccc(C(=O)OCC(O)CO)cc1 (stereo not given) | inactive

Row | Structure (SMILES) | Potency
21 | CNC(=O)c1c(I)c(NC(C)=O)c(I)c(C(=O)O)c1I | inactive
22 | CC(C)C(=O)Nc1cccc(C2CN3CCSC3=N2)c1 (stereo not given) | inactive
23 | Nc1c2ccccc2nc2ccccc12 | 12.3 µM (active)
24 | O=C1NC(c2ccccc2)(c2ccccc2)C(=O)N1COP(=O)(O)O | inactive
25 | CCCCCC[C@@H](CCC)C(=O)O | inactive
26 | CCc1cccc2c(CCO)c[nH]c12 | inactive
27 | COc1ccc2c(c1)c(CC(=O)OC/C=C(\C)CC/C=C(\C)CCC=C(C)C)c(C)n2C(=O)c1ccc(Cl)cc1 | inactive
28 | CC(=O)c1cc2ccccc2s1 | inactive
29 | O=C1NCCN1CCN1CCC(c2cn(-c3ccc(F)cc3)c3ccc(Cl)cc23)CC1 | 8.71 µM (active)
30 | O=C(C1CCCCC1)N1CC(=O)N2CCCc3ccccc3C2C1 (stereo not given) | inactive
31 | CC(C)=CCC/C(C)=C/CC/C(C)=C/CCC(=O)OC/C=C(\C)CCC=C(C)C | inactive
32 | COC(=O)/C=C\C(=O)OC | inactive
33 | CC(C)NCCCC1(C(N)=O)c2ccccc2-c2ccccc21 | inactive
34 | Cc1cnc(NS(=O)(=O)c2ccc(N)cc2)nc1 | inactive
35 | C[N+]1(C)CCC(OC(=O)C(O)(c2ccccc2)C2CCCC2)C1 (stereo not given) | inactive
36 | CCN(CC)CC(=O)OCC(=O)[C@@]1(O)CC[C@H]2[C@@H]3CCC4=CC(=O)CC[C@]4(C)[C@H]3[C@@H](O)C[C@@]21C | inactive
37 | O=C1CCCc2c(O)cccc21 | inactive
38 | Cc1sccc1Br | inactive
39 | CSCC[C@H](NC(=O)[C@H](Cc1c[nH]c2ccccc12)NC(=O)CCNC(=O)OC(C)(C)C)C(=O)N[C@@H](CC(=O)O)C(=O)N[C@@H](Cc1ccccc1)C(N)=O | inactive
40 | CCCc1ccc(OCC(=O)N2CCN(C(=O)COc3ccc(CCC)cc3OC)CC2)c(OC)c1 | inactive

— PubChem BioAssay (NCATS)
